A selection: hits, their analogues and other compounds. The true share with any hit is near 7.5%.
NPC1 prom act – activators of NPC1 promoter. 320,000 tested, 2.4% active. Huh7 NPC1 promoter luciferase reporter, 24 h. Potency, µM (titrated, usually from 9.22 µM), for inactives: at the highest dose activation, most hits filed as activators; note: % of control where 0% means no effect; nearly all actives have a fitted effect of over 60% in size
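Stably transfected Huh7 (NPC1 promoter→luciferase), 1500 cells/well in Opti-MEM + 10% FBS, 2 h settle, then compound 24 h at 37 °C. Luminescence after 10 min with Amplite reagent.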
SMN2 splice enh – SMN2 splice variant enhancement. HEK293 SMN2-luciferase splicing reporter, luminescence, 30-36 h. Potency, µM (highest dose often 46.1 µM), without a hit: top-dose activity change, positive = activation, hits mostly activators. 210,000 tested, 2.8% active. AID 1458; note: % of control where 0% means no effect; nearly all actives have a fitted effect of over 55% in size
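HEK293 cells carry an SMN2 minigene-luciferase reporter in which exon 7 inclusion puts luciferase in frame. Cells were seeded at 2000 cells/well, attached for 10-12 hours, then exposed to compounds for 30-36 hours at 37C before ONE-Glo luminescence.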
Rab9 prom act – Rab9 promoter activation. Potency, µM (doses to about 9.22 µM), inactives show top-dose activation, negative = inhibition, usual class: activators. Huh7 Rab9 promoter-luciferase reporter, luminescence, 24 h. 320,000 tested, 2.8% active; note: % of control where 0% means no effect; nearly all actives have a fitted effect of over 60% in size
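Promoter activation is measured as luciferase luminescence in Huh7 cells stably transfected with a Rab9 promoter–luciferase construct, following 24 h compound exposure at 37 °C and 10 min reagent incubation at ambient temperature.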
ELG1 genotoxic – inducers of genotoxicity in HEK293T ELG1-luciferase cells | HEK293T ELG1-luciferase reporter, luminescence, 16 h | Potency, µM (top dose mostly 46 µM), for the others: top-dose activity change, positive = activation, actives largely listed as activators | 330,000 tested, 1.3% active | AID 504466; note: % of control where 0% means no effect; nearly all actives have a fitted effect of over 60% in size
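HEK293T cells expressing luciferase-tagged ELG1 were exposed to compound or DMSO vehicle for 16 hr at 37 °C and 5% CO2. Luciferase activity was then measured with ONE-Glo after 30 min at room temperature.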
Luc counter – Kinase-Glo luciferase inhibition (counter-screen). Kinase-Glo luciferase, ATP luminescence, 8 min. Q27757. 200,000 tested, 0.28% active. Potency, µM (series often up to 38.3 µM), without a hit: at the top dose activity change, negative = inhibition, usual class: inhibitors; note: % is set by controls: 0 for no effect and ±100 for the full control effect; nearly all actives have a fitted effect of over 60% in size
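Substrate mix (final 50 mM imidazole pH 7.2, 50 mM KCl, 7 mM MgCl2, 10 uM ATP, 0.01% Tween 20, 0.05% BSA) plus pin-tool compound, then Kinase-Glo detection mix; 8 min ambient, luminescence read.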
FLuc counter – firefly luciferase modulation, counter-screen for miR-21 project. P08659. purified FLuc, Km substrates, luminescence inhibition. Potency, µM (series often up to 57.5 µM), for the others: at the highest dose activity change, negative = inhibition, actives largely listed as inhibitors. 360,000 tested, 6.9% active;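 note: plate controls were vehicle for no effect and reference inhibitor for full effect; nearly all actives have a fitted effect of over 55% in size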
Target sequence (P08659 whole entry, looked up): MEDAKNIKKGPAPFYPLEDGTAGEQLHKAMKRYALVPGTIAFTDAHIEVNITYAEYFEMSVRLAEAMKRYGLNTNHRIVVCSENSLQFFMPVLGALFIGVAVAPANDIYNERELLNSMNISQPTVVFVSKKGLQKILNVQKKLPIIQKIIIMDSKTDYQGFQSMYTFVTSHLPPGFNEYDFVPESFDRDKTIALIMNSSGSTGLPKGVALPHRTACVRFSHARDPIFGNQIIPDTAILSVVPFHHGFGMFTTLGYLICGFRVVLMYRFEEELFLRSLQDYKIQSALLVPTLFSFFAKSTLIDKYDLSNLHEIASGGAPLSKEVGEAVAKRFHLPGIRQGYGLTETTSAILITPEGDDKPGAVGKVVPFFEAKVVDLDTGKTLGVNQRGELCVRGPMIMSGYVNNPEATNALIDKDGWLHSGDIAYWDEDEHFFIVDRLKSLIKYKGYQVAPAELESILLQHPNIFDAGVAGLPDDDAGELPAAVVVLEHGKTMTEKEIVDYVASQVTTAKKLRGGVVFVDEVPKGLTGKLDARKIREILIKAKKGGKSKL
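Purified P. pyralis luciferase (10nM final) with 10uM D-luciferin and 10uM ATP (Km levels) in 50mM Tris acetate pH 7.5, 10mM Mg acetate, 0.01% Tween-20, 0.05% BSA; qHTS 6-point titration, ~60 µM downward; luminescence read.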
An asterisk follows results filed as active; u = inconclusive; x = no result given; [ ] = remark or other dose. Calls come from the whole dose curve; as a rule, active = well fitted curve in the direction sought with a large enough effect; inconclusive = small, poorly fitted or top-dose-only effect, or another doubt; inactive = no such curve, though single readings can be large; an effect the other way counts as inactive or inconclusive. Potency is the fitted concentration of half-maximal effect.

SMILES | NPC1 prom act | SMN2 splice enh | Rab9 prom act | ELG1 genotoxic | Luc counter | FLuc counter
Cc1ccc(CNc2ccc3c(c2)OCO3)c(C)c1 | x | 5% | x | x | -2% | 21µM*
Cc1cnc(NC(=O)c2ccc3c(c2)OCCO3)s1 | u | x | 0.1µM* | u | x | 0.11µM*
Cc1ccc(C)c(Cn2c(=O)n(C(C)C)c(=O)c3oc4ccccc4c32)c1 | x | x | x | x | x | 1%
O=S(=O)(/N=C(/NC(=S)Nc1ccccc1)c1ccccc1)c1ccc(Cl)cc1 | 22% | x | 27% | u | x | 24µM*
Nc1ccc2oc(Cc3ccc(Cl)cc3)nc2c1 | x | -1% | x | x | x | u
COc1ccc(CN(C)C(=O)CSc2nnc(C3CC3)n2C2CC2)cc1 | 1% | x | 1% | 2% | x | 1%
C=CCn1c(=O)[nH]c2cc(C(=O)N3CC=C(c4ccccc4)CC3)ccc2c1=O | -6% | -32% | 1% | -2% | 1% | -3%
O=[N+]([O-])c1ccc2c(c1)N([O-])C1(CCCCC1)[N+]2=O | 0% | x | 10% | 2% | x | 15µM*
Cc1cccc(NC(=O)C(=O)N/N=C/c2ccncc2)c1 | -2% | 10% | -2% | 2% | -5% | -10%
O=C(COC(=O)c1ccccc1-n1cnnn1)c1ccc(Br)cc1 | -3% | x | -1% | 18µM* | x | 5.4µM*
CC1=NN(C(N)=S)C(=O)C1N=Nc1ccc(Cl)cc1 (stereo not given) | 4µM* | x | 4µM* | 7.3µM* | x | 3.4µM*
Cc1ccc(NC(=O)C2COc3ccccc3O2)c(C)c1 (stereo not given) | 27% | x | 4% | 11% | x | u
Cc1cc(C(=O)NCc2ccco2)on1 | 0% | -2% | 6% | -1% | 3% | 10%
O=C(CSC1=NS(=O)(=O)c2cc(Cl)ccc2N1)c1ccc(Cl)cc1 | 0% | x | -9% | -1% | x | -3%
CC(=O)Oc1oc(-c2ccccc2)nc1/C=N/c1ccccn1 | 17% | u | 25% | u | u | 21µM*
COc1ccc(NC(=O)Nc2ccc(Cc3ccncc3)cc2)c(OC)c1 | 2% | -33% | -1% | -5% | 1% | -1%
Cc1nc(NC(=O)c2ccccc2O)sc1C | 4µM* | x | 3.2µM* | 5.8µM* | x | 5.4µM*
COc1ccc(OC)c2sc(N3CCN(C(=O)C(C)(C)C)CC3)nc12 | x | x | x | x | x | 13µM*
Cc1ccnc(NC(=O)c2ccccc2[N+](=O)[O-])c1 | 27% | 20% | 17% | 2% | -4% | -26%
O=C(Nc1ccc(NC(=O)c2cccs2)cc1Cl)c1ccco1 | u | x | u | u | u | -5%
O=C(Nc1ccccc1)c1c(F)cccc1F | 18% | -2% | -6% | 11% | -9% | -16%
CC(C)CC1(C(=O)NCC2CC2)C=CCN1C(=O)c1ccccc1 (stereo not given) | x | 13µM* | x | x | -18% | x
Cc1ccc2oc(C(=O)Nc3nnc(CC(C)C)s3)cc(=O)c2c1 | x | 11% | x | x | x | u
O=C(/C=C\c1ccc2c(c1)OCO2)NC1CC(=O)N(c2ccc(F)cc2)C1 (stereo not given) | x | x | x | x | x | 3%
CCCOc1ccc(-c2nnc(-c3cccs3)o2)cc1 | 0.71µM* | 4.5µM* | 0.56µM* | u | -14% | 0.67µM*
SMILES | NPC1 prom act | SMN2 splice enh | Rab9 prom act | ELG1 genotoxic | Luc counter | FLuc counter
COc1ccc(CCN(Cc2cc3ccc(C)cc3n3nnnc23)C(C)=O)cc1OC | -4% | -52% | 0% | -2% | 1% | 0%
COc1ccc(OC)c(/C=N/N=C(\N)c2nonc2N)c1 | -1% | x | -3% | 1% | x | u
Nc1nnc(COc2ccc(Br)cc2Br)s1 | u | u | u | u | 12% | 8.5µM*
O=C(c1ccc(C#Cc2ccccc2)o1)N1CCN(c2ccccn2)CC1 | 2% | -14% | 3% | 1% | -5% | u
CCC(=O)Nc1nc(C)c(-c2csc(Nc3cccc(C(=O)O)c3)n2)s1 | -1% | 27% | -3% | -5% | 0% | 11µM*
CC1CCC2(CC1)Nc1ccccc1C(=O)N2c1ccccc1 (stereo not given) | 21% | u | u | u | -2% | -22%
CCc1ccc(NC(=O)[C@H](C)NC(=O)C2CCN(C(=O)[C@@H](NC(=O)OC(C)(C)C)C(C)C)CC2)cc1 | 18% | x | 15% | 7% | x | 21µM*
CCN(CC(=O)NCc1cccs1)C(=O)CCCOc1ccc(C(C)(C)C)cc1 | 0% | x | -5% | -2% | x | u
O=[N+]([O-])C(/C=C(/Cl)[N+](=O)[O-])=C(N1CCCCC1)N1CCCCC1 | 2% | x | -3% | -1% | x | 0%
COc1cccc(OC)c1C(=O)Nc1cccc(-c2nc3ccccc3[nH]2)c1 | -2% | x | -2% | -1% | -6% | -2%
CC(/C=N/NC(=O)c1nnn(-c2nonc2N)c1C(C)C)=C\c1ccccc1 | u | x | u | 3% | x | 1.5µM*
O=C(NCc1ccco1)c1cc(-c2ccccc2)on1 | u | 13µM* | 2.8µM* | 18µM* | -3% | u
CCc1nn2c(=O)c(S(=O)(=O)Nc3ccc(C)c(C)c3)c(C)nc2s1 | x | -14% | x | x | x | -6%
O=C(NC1CCCCCCC1)c1ccc(F)cc1 | 1.4µM* | x | 1.4µM* | 10µM* | x | 12µM*
CN(C)/C=C(\C#N)C(=O)N/N=C/c1ccccc1 | 22% | u | 2.2µM* | 14% | -2% | u
COC(=O)c1c(NC(=O)CSc2nnc(C)c(=O)[nH]2)sc(C)c1C | -1% | -14% | 0% | u | 3% | u
COc1ccc(NC(=O)CCOc2ccccc2)cc1 | 3.2µM* | u | 4.5µM* | u | -1% | 17µM*
COCCn1c(=O)c(CCc2ccccc2)nc2cnc(Oc3cccc(Cl)c3)nc21 | x | -45% | x | x | -4% | x
Cc1[nH]c2ccccc2c1C(=O)CSc1nc2ccccc2c(=O)n1CCCN1CCOCC1 | 0% | -4% | -1% | -13% | -5% | 1%
COc1ccc(CN2C(=O)CS/C2=N/N=C/c2cccs2)cc1 | -16% | x | 11% | 13% | x | 17µM*
O=C(O)c1ccc(-c2nc(-c3cccc(C(F)(F)F)c3)cs2)cc1 | 24% | 2% | -2% | 4% | 2% | u
Cc1ccc(-c2cc(C(=O)n3cnc4ccccc43)c3ccccc3n2)cc1C | u | 21% | u | 12% | -4% | 3µM*
O=C(O)c1ccc(Nc2nc(-c3ccccc3)cs2)cc1 | 0.4µM* | 2.5µM* | 0.4µM* | -2% | 3% | 0.67µM*
Cc1ccc(-n2c(O)c(/C=N/Nc3ccc(S(=O)(=O)N4CCOCC4)cc3[N+](=O)[O-])c3ccccc3c2=O)c(C)c1 | -7% | -99% | -15% | -14% | u | 24µM*
Cc1ccc2cc(CCNC(=O)c3ccco3)c(=O)[nH]c2c1 | u | 10µM* | 2.5µM* | 18% | 3% | 19µM*

Screening results as filed in PubChem.
